{
  "source": "PubChem BioAssay (Tox21)",
  "note": "Inconclusive results are not listed. A call without a number means that no potency is given here. Activity calls are given as the source filed them. Calls follow the shape of the dose curve; as a rule, active = well fitted activation curve with a large enough effect in the signal ratio in the repeat runs (not every such curve was filed as active); inconclusive = weak or mixed curves; inactive = flat fitted curve, though single readings scatter; the % refers to the signal ratio. Potency is read from the fitted curve at half-maximal effect.",
  "data": [
    {"assay": "qHTS assay to identify small molecule agonists of H2AX (AID 1224845)", "conditions": "CHO-K1 phospho-H2AX Ser139 HTRF, 3 h; series mostly up to 154 µM; activation (H2AX phosphorylation): at the top concentration", "description": "National Center for Advancing Translational Sciences [NCATS]\nNIH Chemical Genomics Center [NCGC]\nU.S. Environmental Protection Agency [EPA]\nNational Institutes of Environmental Health Sciences [NIEHS]\nNational Toxicology Program [NTP]\nU.S. Food and Drug Administration [FDA]\nHTRF phospho-H2AX (Ser139) assay (Cisbio Bioassays, US) enables the quantitative detection of the histone variant H2AX when phosphorylated on serine 139. When double-stranded DNA breaks, either by ionizing radiation or endogenous physiological processes, H2AX becomes phosphorylated at Ser139. This phospho-Ser139 serves as a sensitive biomarker for the detection of such breaks, localizing the site of DNA repair. So, HTRF phospho-H2AX Ser139 is a pertinent assay to study genome stability, the cell cycle, DNA repair, and it serves as a biomarker for cancer, and to understand aging. Wild type CHO-K1 cells were used to identify the inducers of Phospho-H2AX Ser 139 from the Tox21 10K compound collections.\nTox21 Assay Protocol Summary:\nThe CHO-K1 cells suspended in culture medium containing 10% FBS were dispensed at 1000 cells/ 3 ul/well in 1536-well white wall/solid bottom plates (Greiner Bio-One North America, NC) using a Multidrop Combi (Thermo Fisher Scientific Inc., Waltham, MA). After the assay plates were incubated at 37C overnight, 23 nl of compounds at 15 concentrations (from 5-48 columns) or positive control (from 1 to 4 columns) were transferred to the assay plates using a Pintool station (Wako, San Diego, CA) into each well resulting in a final DMSO concentration of 0.76%. After 3hr incubation at 37C, 1 uL/well Supplemented Lysis buffer (diluted 100 fold blocking reagent in lysis buffer) (HTRF Phospho-H2A.X (S139) Assay kit from Cisbio US Inc., Bedford, MA) was added using a Flying Reagent Dispenser (FRD) (Aurora Discovery, CA). After 10sec spin at 1000 rpm in a plate centrifuge, the assay plates were incubated at room temperature for 30 min. Then followed by the addition of 1 uL/well detection buffer (containing a mixture of two antibodies, one labeled with cryptate, Anti pH2AX (S139)-K and another labeled with d2, Anti H2AX-d2) using FRD. After incubation at room temperature for 24 hr, the time resolved fluorescence at excitation 320 nm and emissions at 665 nm and 620 nm was measured using an Envision plate reader (PerkinElmer, Waltham, MA).", "values": [
      {"compound": "O=Cc1ccc(CO)o1", "Potency": "inactive"},
      {"compound": "Brc1ccc(Oc2ccc(Br)cc2)cc1", "activation (H2AX phosphorylation)": "0.0816% (inactive)"},
      {"compound": "CC(=O)OCCC(C)C", "Potency": "inactive"},
      {"compound": "NC(=O)c1ncn([C@@H]2O[C@H](CO)[C@@H](O)[C@H]2O)n1", "Potency": "53.2 µM (active)"},
      {"compound": "COc1c(Cl)ccc(Cl)c1C(=O)O", "Potency": "inactive"},
      {"compound": "C[Si](C)(C)N[Si](C)(C)C", "Potency": "inactive"},
      {"compound": "CCCCCCCCC(=O)O", "Potency": "inactive"},
      {"compound": "COCN(COC)c1nc(N(COC)COC)nc(N(COC)COC)n1", "Potency": "inactive"},
      {"compound": "Nc1cccc(C(F)(F)F)c1", "activation (H2AX phosphorylation)": "-0.566% (inactive)"},
      {"compound": "CC1=CC(=O)CC(C)(C)C1", "activation (H2AX phosphorylation)": "-0.369% (inactive)"},
      {"compound": "CC(O)CNCC(C)O", "note": "(stereo not given)", "activation (H2AX phosphorylation)": "0.466% (inactive)"},
      {"compound": "CC(C)(CO)CO", "Potency": "inactive"},
      {"compound": "O=C1C(N(CO)C(=O)NCO)N(CO)C(=O)N1CO", "note": "(stereo not given)", "Potency": "inactive"},
      {"compound": "CO[Si](CCCNCCN)(OC)OC", "Potency": "inactive"},
      {"compound": "OCCOCCOCCOCCOCCO", "Potency": "inactive"},
      {"compound": "OB(O)O", "Potency": "inactive"},
      {"compound": "CC(C=O)Cc1ccc(C(C)(C)C)cc1", "note": "(stereo not given)", "activation (H2AX phosphorylation)": "7.97% (inactive)"},
      {"compound": "Cc1nnc(NS(=O)(=O)c2ccc(N)cc2)s1", "Potency": "inactive"},
      {"compound": "COc1ccc([C@@H]2CC(=O)c3c(O)cc(O[C@@H]4O[C@H](CO[C@@H]5O[C@@H](C)[C@H](O)[C@@H](O)[C@H]5O)[C@@H](O)[C@H](O)[C@H]4O)cc3O2)cc1OC", "Potency": "inactive"},
      {"compound": "CC[N+](CC)(CC(=O)Nc1c(C)cccc1C)Cc1ccccc1", "Potency": "inactive"},
      {"compound": "Cc1ccccc1Cl", "Potency": "inactive"},
      {"compound": "Clc1cccc(Cl)c1NC1=NCCN1", "Potency": "inactive"},
      {"compound": "COC(=O)/C=C\\C(=O)OC", "Potency": "inactive"},
      {"compound": "CCCCCCCCCCCC(=O)N(C)CC(=O)O", "Potency": "inactive"},
      {"compound": "OCc1ccc(Cl)cc1Cl", "Potency": "inactive"},
      {"compound": "Cc1cc(CC(=O)O)n(C)c1C(=O)c1ccc(Cl)cc1", "Potency": "inactive"},
      {"compound": "NC(N)=S", "Potency": "inactive"},
      {"compound": "CC/C=C(\\C(=O)N[C@@H]1C(=O)N2C(C(=O)OCOC(=O)C(C)(C)C)=C(COC(N)=O)CS[C@H]12)c1csc(N)n1", "Potency": "inactive"},
      {"compound": "CS(=O)(=O)c1ccc(Cl)cc1", "Potency": "inactive"},
      {"compound": "CC(=O)OC[C@H]1O[C@@](COC(C)=O)(O[C@H]2O[C@H](COC(C)=O)[C@@H](OC(C)=O)[C@H](OC(C)=O)[C@H]2OC(C)=O)[C@@H](OC(C)=O)[C@@H]1OC(C)=O", "Potency": "inactive"},
      {"compound": "O=C(NCC1CCCCN1)c1cc(OCC(F)(F)F)ccc1OCC(F)(F)F", "note": "(stereo not given)", "Potency": "inactive"},
      {"compound": "C=CC(C)(C)C", "Potency": "inactive"},
      {"compound": "Cc1ccncc1", "Potency": "inactive"},
      {"compound": "Cc1cccc(C)c1[N+](=O)[O-]", "activation (H2AX phosphorylation)": "-0.625% (inactive)"},
      {"compound": "O=C(Cl)c1ccc(C(=O)Cl)cc1", "Potency": "inactive"},
      {"compound": "CCCCCC(C)=O", "activation (H2AX phosphorylation)": "0.131% (inactive)"},
      {"compound": "O=C1O[C@H]([C@H](O)CO)C(O)=C1O", "Potency": "inactive"},
      {"compound": "CC(C)c1ccc(C(C)C)cc1", "Potency": "inactive"},
      {"compound": "CC(=O)Nc1ccc(CC(=O)O)cc1", "Potency": "inactive"},
      {"compound": "COc1c2ccoc2cc2oc(=O)ccc12", "Potency": "inactive"}
    ]}
  ]
}
